Epigenetic reg: regulators of epigenetic silencing causing reporter derepression in mouse cells; murine LDR cells, GFP reporter derepression, 30 h; Potency, µM (titrated, usually from 53.9 µM), for inactives: at the top dose GFP activation, usual class: activators; hit rate 0.2% among 280,000; active = well fitted activation curve with a large enough effect; also: potency is read from the fitted curve at half-maximal effect; % of control where 0% means no effect; nearly all actives have a fitted effect of over 60% in size
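GFP-positive cell count by laser-scanning cytometry (objects 20–120 um) after 30 h, 37 C compound exposure of murine LDR cells; reporter is CMV-GFP integrated at a silenced locus, inducible by HDAC or DNMT inhibitors.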
TRHR ag: TRH receptor (human) agonism; P34981; TRHR cells, calcium flux fluo-8, FDSS agonist mode; activation, % at 2 µM; hit rate 0.18% among 360,000; AID 493084; also: 0% is about no effect
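TRHR-expressing cells loaded with fluo-8 calcium dye; 23 nL library compound pin-transferred, kinetic FDSS fluorescence (Ex 480/Em 530) recorded about 180 s for agonist-induced calcium release, before a 10 nM TRH EC20 addition for potentiator mode.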
D1 antag: blocks dopamine activation of the human D1 receptor. P21728. HEK293 TREx D1 cells, calcium flux, dopamine EC80; hits give low values. activity change, negative = inhibition, % at 10 µM. hit rate 3.2% among 360,000. AID 504652; in the data active = activity change below about -30%; also: % is scaled to controls: 0 for no effect and ±100 for the full control effect
Target sequence (P21728 whole entry, looked up): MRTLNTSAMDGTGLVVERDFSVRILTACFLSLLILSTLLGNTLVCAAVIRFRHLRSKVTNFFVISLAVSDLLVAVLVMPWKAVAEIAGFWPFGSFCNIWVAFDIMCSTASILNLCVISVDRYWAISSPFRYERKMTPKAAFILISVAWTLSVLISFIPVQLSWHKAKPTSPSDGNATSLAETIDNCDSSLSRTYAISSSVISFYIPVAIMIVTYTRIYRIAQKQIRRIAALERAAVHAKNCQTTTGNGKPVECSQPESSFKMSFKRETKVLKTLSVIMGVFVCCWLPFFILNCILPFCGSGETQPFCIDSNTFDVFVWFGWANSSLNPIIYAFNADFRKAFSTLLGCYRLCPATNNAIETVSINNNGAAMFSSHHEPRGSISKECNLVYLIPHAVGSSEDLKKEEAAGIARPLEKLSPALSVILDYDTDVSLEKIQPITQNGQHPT
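Allosteric or orthosteric antagonism assessed as attenuation of the calcium response to EC80 dopamine, added 180 s after compound, in induced HEK293 Trex D1 cells loaded with no-wash calcium dye.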
D1 potentiator: human D1 dopamine receptor positive modulation; hit rate 0.036% among 360,000; P21728; potentiation, % at 10 µM; HEK293 TREx D1 cells, calcium flux, dopamine EC20 potentiation; in the data active = potentiation above about 30%; also: 0% is about no effect
D1 agonist: activates the human D1 dopamine receptor; P21728; HEK293 T-REx D1 cells, calcium flux, agonist mode; activation, % at 2 µM; hit rate 1% among 360,000; AID 504660; also: 0% is about no effect
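Tetracycline-induced HEK293 TREx D1 cells, force-coupled to calcium signalling, were dye-loaded with a no-wash calcium kit. Compound was pin-added after a 10 s baseline. Fluorescence was read kinetically at 1 cycle/s for 180 s, with calcium rises flagged as agonism.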
TRHR PAM: allosteric enhancers of human TRH receptor; hit rate 0.66% among 360,000; enhancement, % at 2 µM; P34981; TRHR cells, fluo-8 calcium fluorescence, EC20 TRH enhancement; AID 493056; in the data active = enhancement above about 30%; also: 0% is about no effect
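Enhancer read-out: after compound pinning and an initial kinetic agonist-mode read, an EC20 of TRH (10 nM final) was injected and fluo-8 calcium signal (Ex 480/Em 530) followed at 1 s/cycle for 100 cycles in TRHR-expressing cells.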
* hit, by the source's call; . = no result shown. Compounds with a hit are over-represented: about 4.6% of the library has one in this group of screens. Rule as the data show it, unless noted: active = activation above about 30%; inactive = the rest.

SMILES	Epigenetic reg	TRHR ag	D1 antag	D1 potentiator	D1 agonist	TRHR PAM
c1ccc(Nc2ccnc(Nc3ccccc3)n2)cc1	4.2%	1.5	-34.2*	-9.1	2.3	-0.8
Cc1ccc(-c2cc(-c3ccc(F)cc3)nc(N)c2C#N)o1	4.8%	0.9	-59.5*	-7.6	2.3	1.1
O=C(Nc1sc2c(c1C(=O)NCc1cccnc1)CCCC2)c1ccco1	1.8%	0.1	-31.7*	3.8	1.9	2.9
COc1ccccc1N1CCN(c2ccc(N3C(=O)CCC3=O)cc2[N+](=O)[O-])CC1	-0.3%	1.2	-44.3*	-5.8	14.3	-0.3
O=C1/C(=C\c2cccc(O)c2O)SC(=S)N1Cc1ccccc1	.	2.5	-2.1	2.2	8.8	17.5
COc1cccc(CNC(=O)c2ccc(CS(=O)(=O)Cc3ccc(C)cc3)o2)c1	1.1%	0.5	-43.5*	-2.5	14.1	-5.5
CN(C)CCC=C1c2ccccc2CCc2ccccc21	4.3%	0.3	-66.7*	-5.0	11.4	1.3
CCN1C(=O)c2ccccc2Sc2ccc(NC(=O)Nc3cccc([N+](=O)[O-])c3C)cc21	2.8%	0.6	-12.4	-4.5	4.6	-0.9
CCCCCc1ccc(OCCCC[n+]2ccccc2)c(CCCCC)c1	9.2%	0.7	-24.3	-0.2	96.5*	0.3
COCCNC(=O)c1ccc2c(c1)S(=O)(=O)c1cc(Cl)ccc1C2=O	.	0.9	-17.2	-2.0	0.2	2.5
COC(=O)[C@@]1(Cc2ccc(OC)cc2)[C@H]2c3cc(C(=O)N(C)C)n(Cc4cc(F)c(F)c(F)c4)c3C[C@H]2CN1C(=O)c1ccccc1	-2.5%	.	.	.	.	.
CC(=O)c1ccc(C(=O)Nc2sc3c(c2C(N)=O)CCN(Cc2ccccc2)C3)cc1	.	13.4	-8.2	-8.2	63.2*	-3.3
CC1=C(c2ccc(C)cc2)S(=O)(=O)N=C1N1CCN(c2ccccc2)CC1	-4.7%	-0.5	7.1	0.9	1.5	-5.3
O=C(c1ccccc1)N1c2nc(-c3ccco3)nn2C2(CCCCC2)[C@@H]2CCCC[C@@H]21	-1.6%	-0.7	-16.3	0.9	1.1	-1.8
CCNC(=O)C(Cc1ccccc1)NC(=O)OCc1ccccc1 (centres undefined)	-1.1%	0.4	11.5	-2.3	0.7	3.4
Cc1ccc(NC(=O)Cn2c(=O)n(-c3ccc(C)cc3)c(=O)c3c2cnn3C)cc1	-0.3%	-0.3	2.9	0.6	-0.5	4.5
CN(C)C(=O)c1ccc(NC(=O)c2cccc(S(=O)(=O)N3CCCc4ccccc43)c2)cc1	.	0.1	-31.3*	-4.4	7.5	7.2
O=C(NCCCN1CCOCC1)c1ccc(-n2nc(C(F)(F)F)cc2-c2cccs2)cc1	-1.0%	-0.6	-24.8	-9.5	61.7*	9.6
Cc1ccc(C(=O)N(Cc2ccco2)Cc2sccc2C)cc1	-1.5%	-1.2	4.5	-0.8	2.1	-4.5
N#C/C(=N\Nc1ccc(Cl)c(Cl)c1)C(=O)C1CC1	1.0%	0.2	-44.3*	-4.8	23.0	-3.0
O=C(Nc1c[nH]c(=O)[nH]c1=O)c1ccccc1Cl	.	0.2	3.5	-1.7	1.2	30.4*
CC(C)N(Cc1nc2ccccc2[nH]1)C(C)C	-1.0%	0.2	-33.9*	-1.9	0.3	-5.3
O=C(NCCS(=O)(=O)N1CCN(c2ccccc2F)CC1)C(c1ccccc1)c1ccccc1	4.5%	-0.2	10.5	-0.6	5.3	1.8
CCOCCn1c(=NC(=O)c2ccc3c(c2)OCCO3)sc2cc(OCC)ccc21	4.8%	0.2	-30.8*	-4.4	0.4	-2.0
O=C1/C(=C/c2ccncc2)Cc2ccccc21	.	0.2	11.4	-5.0	0.3	1.9
SMILES	Epigenetic reg	TRHR ag	D1 antag	D1 potentiator	D1 agonist	TRHR PAM
Cc1nnc2n(c1=O)C(CS(=O)(=O)c1ccc3ccccc3c1)CS2 (centres undefined)	1.1%	-0.4	-9.7	1.0	-0.7	32.7*
O=S(=O)(O)c1c(NS(=O)(=O)c2ccccc2)ccc2ccccc12	.	1.6	-35.9*	-6.8	2.8	5.3
Cc1ccc(OCCSc2nc3ccccc3n2CC(=O)N2CCOCC2)cc1	-4.2%	-0.5	-20.1	-3.6	18.8	6.1
CCOC(=O)c1c(C)c(-c2ccccc2)n(CC(=O)Nc2cc(C)ccc2OC)c1C	0.0%	0.4	8.5	-2.0	-0.1	2.8
CCN(CC)c1ccc(/C=C(\C#N)C(=O)c2ccc(Br)cc2)cc1	17.5%	108.8*	-47.6*	-10.1	258.5*	7.2
CCCSc1oc(-c2cccs2)nc1S(=O)(=O)c1ccc(Cl)cc1	-1.0%	1.2	2.6	0.3	9.4	4.1
Cc1ccc(CNC(=O)C2CCN(c3nc4ccccc4n(C)c3=O)CC2)cc1	-3.4%	1.0	-10.5	4.5	0.1	9.1
Cc1cccc(-c2cc(=O)c(C(=O)O)cn2-c2ccc(F)cc2F)c1	4.8%	-0.4	-40.2*	-7.0	3.1	5.2
O=S(=O)(NCc1ccc(Cl)cc1)c1ccc(N2CCCCS2(=O)=O)cc1	0.6%	-1.5	-35.1*	-0.7	20.4	-0.7
COc1ccc2c(c1)c1c(c(=O)n(CCc3ccccc3)c(=O)n1Cc1ccc(F)cc1)n2C	2.1%	-0.9	14.3	-2.4	2.2	13.9
CCN(CC)CCCNC(=O)c1ccc(-n2c(=O)c(=O)[nH]c3ccccc32)cc1	-1.7%	.	.	.	.	.
COc1ccc(C(=O)NNC(=O)C(=O)NC2CCCCC2)cc1	.	0.2	-46.5*	-7.1	4.2	12.1
CCOC(=O)c1cc(C(=O)OCC)c2ccccn2c1=O	0.9%	-0.1	-32.9*	-3.0	0.9	-8.5
COc1cc(SC)ccc1C(=O)Nc1cccc(S(=O)(=O)NC2=NCCCCC2)c1	.	0.1	-37.7*	-5.7	10.6	-13.3
Cc1cc(/C=C2\C(=N)N3N=C(c4ccco4)SC3=NC2=O)c(C)n1Cc1ccccc1	-1.7%	5.5	-39.1*	3.2	37.6*	-13.8

From PubChem
